# From PubChem BioAssay
# IL1B secr inh: inflammasome signaling inhibition, IL-1 beta readout; THP-1 LPS/ATP IL-1B secretion, AlphaLISA, 16 h; stronger effect = lower value; activity change, % at 57.5 µM; 360,000 compounds, 4.7% hits; in the data active = activity change below about -50%; inconclusive = mostly about -30% to -49%
#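 THP-1 cells pretreated 1 hr with compounds (up to 57.5 uM final), then stimulated with LPS (250 ng/mL final) plus ATP (1.25 mM final); secreted IL-1B measured by AlphaLISA after 16 hr, decreased signal indicating inhibition.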
# TDP1 cell noCPT: qHTS for Inhibitors of human tyrosyl-DNA phosphodiesterase 1 (TDP1): qHTS in cells in absence of CPT. DT40 Tdp1-/- hTDP1 cells, no CPT, ATP luminescence, 48 h. Potency, µM (doses to about 46.2 µM), without a hit: at the top dose activity change, negative = growth inhibition, usual class: inhibitors. 420,000 compounds, 15% hits; also: potency is read from the fitted curve at half-maximal effect; nearly all actives have a fitted effect of over 55% in size
#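 No-CPT arm: Tdp1-/-;hTDP1 DT40 cells (400/well) plus compounds, incubated ≥48 hr at 37 °C. Readout CellTiter-Glo luminescence.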
# TDP1 cell CPT: DT40-hTDP1 cell growth loss with CPT. 420,000 compounds, 12% hits. chicken DT40 Tdp1-/-;hTDP1 cells + 20 nM CPT, ATP luminescence, 48 h. Potency, µM (series often up to 46.2 µM), for the others: top-dose activity change, negative = growth inhibition, hits mostly inhibitors. AID 686979; also: potency is read from the fitted curve at half-maximal effect; nearly all actives have a fitted effect of over 55% in size
#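 Chicken DT40 Tdp1-/- cells complemented with human TDP1, 400 cells/well, exposed to compounds plus 20 nM camptothecin for at least 48 h at 37 C; viability read as ATP content by CellTiter-Glo luminescence.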
# HT1080NT lethal: kills 2HG-producing HT-1080-NT fibrosarcoma cells. HT-1080-NT fibrosarcoma viability, CellTiter-Glo ATP luminescence, 48 h. Potency, µM (titrated, usually from 46.1 µM), for the others: at the highest dose activity, negative = less viability, usual class: cytotoxic. 360,000 compounds, 1.6% hits. AID 686970;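 also: NT is the 2HG producing partner of a matched IDH1 knockdown line; potency is read from the fitted curve at half-maximal effect; 0% = DMSO-treated cells and -100% = media-only wells without cells; nearly all actives have a fitted effect of over 55% in size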
#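 Viability by CellTiter-Glo luminescence after 48 h compound exposure at 37C of HT-1080-NT cells (750/well, RPMI, 5% FBS). % activity scaled between DMSO wells and medium-only wells, then curve-fitted and categorized by curve class.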
# HT1080 IDH1KD tx: toxicity to HT-1080 IDH1 knockdown cells (counter line). HT-1080 IDH1 knockdown viability, ATP luminescence, 48 h. Potency, µM (highest dose often 46.1 µM), without a hit: at the highest dose activity, negative = toxicity, most hits filed as cytotoxic. 360,000 compounds, 2% hits;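 also: potency is read from the fitted curve at half-maximal effect; 0% = DMSO wells and -100% = cell-free medium wells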
#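 Viability of IDH1-knockdown HT-1080 fibrosarcoma cells was assessed by CellTiter-Glo after 48 h at 37 °C with titrated compound; concentration-effect curves were classified by fit quality and response size.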
# An asterisk follows results filed as active; ? = inconclusive; . = no result given; ! = a repeat was not active. Hits are enriched below; roughly 19% of the tested compounds scored in any of these assays. Unless noted, calls follow the shape of the dose curve; as a rule, active = well fitted curve in the direction sought with a large enough effect; inconclusive = small, poorly fitted or top-dose-only effect, or another doubt; inactive = no such curve, though single readings can be large; an effect the other way counts as inactive or inconclusive. Unless noted, % is scaled to controls: 0 for no effect and ±100 for the full control effect.
SMILES,IL1B secr inh,TDP1 cell noCPT,TDP1 cell CPT,HT1080NT lethal,HT1080 IDH1KD tx
CCCCNC(=O)C1(C)CCCCN1C(=O)c1c(Cl)cccc1Cl (configuration not stated),21,13µM*,?,?,6%
COc1cc(C(=O)Nc2ccc3nc(N4CCN(C)CC4)cc(C)c3c2)cc(OC)c1OC,-5,?,?,?,?
CC(NC(=O)C1CCN(S(=O)(=O)c2cc([N+](=O)[O-])ccc2Cl)CC1)c1ccccc1 (configuration not stated),-17,?,?,8%,-1%
COC(=O)C(CC(=O)c1ccc(Br)cc1)n1nc(C)cc1C (configuration not stated),2,?,?,-26%,6%
COc1cccc(-c2cnc(C(O)c3ccc(Cl)c(F)c3)[nH]2)c1 (configuration not stated),1,?,15µM*,-13%,-15%
COC(=O)[C@H](CCSC)NC(=O)Cn1cnc2c(NCc3ccccc3)ncnc21,83,9%,-10%,0%,4%
COc1cc2c(cc1NC(=O)c1ccccc1F)CCCC2,9,21µM*,?,-5%,2%
Cc1ccc(Cl)cc1N(CC(=O)NC(C)c1ccccc1)S(C)(=O)=O (configuration not stated),-12,-13%,-6%,?,4%
Cc1ccc(-c2nc(CSc3nc4ccccc4c(=O)n3CCO)cs2)cc1,-10,16µM*,?,-26%,-22%
COc1ccc(CCNC(=O)CN2C(=O)C(=O)N(C3CCCC3)C2=O)cc1OC,2,12%,-9%,1%,2%
Cc1ccc(F)cc1C(=O)N1CCCCC1c1cc(C(=O)Nc2cccc(C#N)c2)no1 (configuration not stated),2,21µM*,29µM*,1%,0%
O=S(=O)(c1cccc2ccccc12)N1CCC2CC1c1cc(Cl)ccc12 (configuration not stated),30,?,?,4%,-5%
Cc1ccc(S(=O)(=O)N(C)c2ccc(OCC(=O)Nc3nnc(C4CC4)s3)cc2)cc1,39,?,-20%,-1%,-5%
CCN1CCN(Cc2ccc(NC(=O)c3cc(NC(=O)c4cc(C)on4)cc(OC)c3)cc2C(F)(F)F)CC1,-83*!,16µM*,15µM*,?,?
Cc1ccc(-c2nc(S(=O)(=O)c3ccc(C)cc3)c(N3CCN(c4ccccc4)CC3)o2)cc1,.,?,-13%,.,.
Cc1ccc(C)n1-c1nnc(N2CCC(C(=O)NCCCN3CCN(C)CC3)CC2)s1,?,?,26µM*,-3%,-10%
CC(C)n1ncc2c(C(=O)N3CCN(Cc4ccc(Br)s4)CC3)cc(C3CC3)nc21,?,23µM*,26µM*,-2%,0%
CC(=O)c1c(C)[nH]c(C(=O)OCc2cccc(C)c2)c1C,15,13µM*,16µM*,-11%,-21%
Ic1ccc(N2CCN(Cc3c[nH]c4ncccc34)CC2)cc1,-15,3.3µM*,11µM*,?,?
COc1cccc(C(C)(O)c2nc(-c3cnn(C)c3)cs2)c1 (configuration not stated),-11,?,?,-7%,4%
COc1ccc(/C=N/NC(=O)CCn2cnc(-c3ccccc3)c2-c2ccccc2)cc1,0,0.65µM*,1.6µM*,3.3µM*,3.3µM*
Cc1ccc(-c2nn3c(-c4ccccc4)nnc3o2)cc1,-8,?,?,29%,12%
